Test [1] addresses Cytochrome P450 1A2 (Homo sapiens) (UniProt P05177). In words: p450-cyp1a2 (AID 410; calls by dose curve; further: potency means the concentration at half of the fitted maximal effect). Summed up: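 Luminescent readout of luciferin formed from Luciferin-ME by human CYP1A2; data normalized against complete inhibition by 57 uM furafylline. Enzyme 20nM, substrate 100uM at Km, 100mM KPO4 buffer, 60 min reaction at room temperature.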
The nature of test [2]: NFAT Signaling Pathway (AID 444; active means well fitted curve in either direction with a large enough effect, not every such curve was filed as active;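 further: carbachol stimulus at about its EC50 of 1 µM final; on the % scale 0 is the no-effect control and ±100 the full control effect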). The note with it: Jurkat NFAT-bla M1, carbachol, beta-lactamase ratio, 5 h; at 38 µM (top of the series). Summed up: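 Read-out: CCF4 FRET ratio (460 nm/530 nm) after 1 h RT dye loading, used for %activity and AC50 from titration series. Cells: Jurkat NFAT-β-lactamase/M1 line, treated with compound plus 1 uM carbachol for 5 h, 37 °C.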
Test [3] has as its target Glucocorticoid receptor (Homo sapiens) (UniProt P04150). In words: GR-GFP Redistribution (AID 450;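 active means compounds whose dose series gives a full or clear partial fitted curve of increased nuclear translocation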; further: potency means the concentration at half of the fitted maximal effect). The note with it: U2OS GR-GFP nuclear translocation, laser cytometry, 2 h.
The target is the same in test [4]. In words: GR-EFC Redistribution (AID 451; calls by dose curve; further: potency means the concentration at half of the fitted maximal effect). The note with it: CHO-K1 GR-EFC translocation, beta-gal luminescence, 2 h. Summed up: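 Translocation of GR-ED fusion to nuclear EA restores b-gal, read by luminescence after 1 h room-temperature detection. Engineered CHO-K1 biosensor cells, 1,000/well, exposed 2 h at 37 C to titrations up to 46 uM final.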
For test [5], the target named is Mitogen-activated protein kinase 10 (Mus musculus) (UniProt Q61831). In words: JNK3 AlphaScreen Assay (AID 530; active means well fitted curve in either direction with a large enough effect, not every such curve was filed as active;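 further: kinase came from lysate of stimulated human HepG2 cells; potency means the concentration at half of the fitted maximal effect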). Summed up: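 Compound titrations were preincubated 15 minutes at room temperature with substrate, antibody and pre-activated JNK3-containing HepG2 lysate. Reactions were started with 10 uM ATP and stopped with EDTA-containing bead buffer for AlphaScreen detection.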

Test [6] concerns the target 3',5'-cyclic-AMP phosphodiesterase 4B (Homo sapiens) (UniProt Q07343). In words: qHTS Assay for Inhibitors of PDE-IV (AID 607; active means well fitted activation curve with a large enough effect in the main read-out, with a control signal flat, not every such curve was filed as active; further: % of control where 0% means no effect). Summed up: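 HEK293 ACTOne cells with CNG channel (1000/well), endogenous PDE4; membrane potential dye, compounds up to 22.9 uM final. Fluorescence Ex 535/Em 590; RO 20-1724 (100 uM final) as reference.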
For test [7], the target named is Guanine nucleotide-binding protein G(i) subunit alpha-1 (Homo sapiens) (UniProt P63096). In words: qHTS Assay for Inhibitors of RGS12 GoLoco Motif Activity (Green Fluorophore) (AID 879).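 Further: 0% = labeled peptide with Gαi1 and full inhibition = labeled peptide alone without protein; negative values mean loss of peptide binding seen as reduced polarization.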 Summed up:
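Fluorescence polarization assay: 50 nM Gαi1 with 10 nM FITC-labeled RGS12 GoLoco peptide in 10 mM Tris pH 7.5, 150 mM NaCl, 0.1 mM GDP, 0.05% NP40, 10 min at room temperature with compound.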
(In general: Quantitative high-throughput screening tests each substance at several concentrations.)

Test [8] deals with Cytochrome P450 2C9 (Homo sapiens) (UniProt P11712). In words: qHTS Assay for Inhibitors and Substrates of Cytochrome P450 2C9 (AID 883). Further: on the % scale 0 is the no-effect control and ±100 the full control effect; nearly all actives have a fitted effect of over 60% in size. Summed up:
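Luminescent read-out of deoxyluciferin hydroxylation, normalized to 57uM sulphaphenazole (AC100). Reaction: 10nM enzyme, 100uM Luciferin-H (equal to KM), 25mM KPO4, 10 min compound preincubation, then 60 min with NADPH regeneration, both at 37C.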

For test [9], the target named is Cytochrome P450 3A4 (Homo sapiens) (UniProt P08684). In words: qHTS Assay for Activators of Cytochrome P450 3A4 (AID 885). Further: nearly all actives have a fitted effect of over 65% in size. Summed up: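 Human CYP3A4 (20 nM) with Luciferin-PPXE at 25 uM (its KM) in 200 mM KPO4; 10 min compound preincubation, then NADPH regeneration and 60 min reaction at RT. Luciferin read by luminescence; normalized to 57 uM ketoconazole full inhibition.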

In test [10] the target is Cytochrome P450 2D6 (Homo sapiens) (UniProt P10635). In words: qHTS Assay for Inhibitors and Substrates of Cytochrome P450 2D6 (AID 891).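 Further: luciferin methyl ether substrate demethylated by CYP2D6 with NADPH regeneration; on the % scale 0 is the no-effect control and ±100 the full control effect; nearly all actives have a fitted effect of over 60% in size.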 Summed up:
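Human CYP2D6 (5 nM) with 30 uM Luciferin-ME EGE (at Km) in 100 mM KPO4, compound preincubated 10 min, then NADPH regeneration system for 60 min at room temperature. Luciferin read by luminescence; normalized to 1.43 uM quinidine.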

The nature of test [11]: qHTS Assay for Identification of Small Molecule Agonists for Thrombopoietin (TPO) Signaling Pathway (AID 917). Further: on the % scale 0 is the no-effect control and ±100 the full control effect. Summed up:
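Reporter: GpIIb promoter–luciferase in murine Ba/F3 expressing human TPO receptor. Pre-starved of IL-3 overnight; compounds with 26 pM TPO, 24 hrs, 37 C/5% CO2; luminescence read.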

The target in test [12] is Muscarinic acetylcholine receptor M1 (Rattus norvegicus) (UniProt P08482). In words: qHTS Assay for Antagonists of Acetylcholine Muscarinic M1 Receptor: Kinetic Measurement of Intracellular Calcium Response (AID 943).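 Further: Fluo-4 calcium signal as peak divided by basal fluorescence over 4 min; nearly all actives have a fitted effect of over 75% in size.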 Summed up:
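Rat M1-CHO cells, 2000/well, overnight → Fluo-4 no-wash dye with probenecid, 1 h 37C → compound 10 min, room temp → basal read 6 s → carbachol EC80 (100 nM) → 4 min kinetic read; peak/basal.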

In test [13] the target is Pyruvate kinase PKM (Homo sapiens) (UniProt P14618). In words: qHTS Assay for Inhibitors of Human Muscle Pyruvate Kinase (AID 958). The note with it: purified human PKM enzyme activity. Summed up:
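ATP production by PKM2 detected via luciferase luminescence after 1 h room-temperature reaction (0.1 nM enzyme, PEP at Km 0.5 mM, ADP 0.1 mM, pH 7.2 imidazole buffer). Inhibition scaled to no-enzyme control; activation referenced to 0.3 nM enzyme wells.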

For test [14], the target named is Pyruvate kinase (Leishmania mexicana) (UniProt Q27686). In words: qHTS Validation Assay for Activators of Leishmania Mexicana Pyruvate Kinase (AID 959). Summed up:
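The enzyme is a highly purified E451W mutant of LmPYK used at 0.2 nM. It converts 0.5 mM PEP and 0.1 mM ADP over 1 h at room temperature; product ATP is quantified by luciferase luminescence relative to DMSO controls.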

The target of test [15] is Alpha-galactosidase A (Homo sapiens) (UniProt P06280). In words: Counterscreen for Glucocerebrosidase Inhibitors: qHTS Assay for Human alpha-Galactosidase at pH 4.5 (AID 992). Further: 0% is about no effect. Summed up: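 Human enzyme (2 nM) with 80 uM 4-methylumbelliferyl alpha-D-galactopyranoside in 50 mM citric acid, 0.005% Tween-20, pH 4.5, 20 min at room temperature. Compounds 0.7 nM–77 uM; fluorescence Ex 365/Em 440 after pH 10 stop; AC50 from Hill fits.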
In general terms: A counterscreen serves to expose hits that act by an unwanted route or on another target.

Test [16] in a line: qHTS Assay for Lipid Storage Modulators (AID 1519; calls by dose curve; on activity change, negative = inhibition: on the % scale 0 is the no-effect control and ±100 the full control effect). The note with it: Drosophila S3 cells, BODIPY lipid droplet/cell ratio, laser cytometry, cells loaded with oleic acid. Summed up:
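Cells seeded at 5,000 per well were treated with compounds over a concentration series and loaded with oleic acid (400 uM, as added). Lipid droplet fluorescence (488 nm excitation, 500-530 nm channel) was read by laser-scanning cytometry and normalized to 20 uM Triacsin C.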

Test [17] can be described thus: Counterscreen for APE1 Inhibitors: Fluorescent Dye Displacement Validation Assay (AID 1707).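 Further: plate controls were ThO with dsDNA and no compound for no effect and ThO without dsDNA for full effect.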 Summed up:
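Thiazole Orange (250 nM) bound to 50 nM TAMRA-labelled dsDNA with tetrahydrofuran abasic site; displacement by DNA-binding compounds lowers fluorescence. Buffer 50 mM Tris-HCl pH 7.5, 50 mM NaCl, 2 mM MgCl2, 0.01% Tween-20; endpoint read at 480/540 nm.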

Test [18] has as its target Endonuclease 4 (Escherichia coli (strain K12)) (UniProt P0A6C1). In words: Counterscreen for APE1 Inhibitors: qHTS Validation Assay for Inhibitors of Endonuclease IV (AID 1708). Further: on the % scale 0 is the no-effect control and ±100 the full control effect. Summed up:
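qHTS concentration-response format; LOPAC1280 tested under APE1-screen conditions. 2 nM enzyme, 15 min compound preincubation at RT, then 50 nM TAMRA/BHQ-2 abasic substrate; kinetic fluorescence read, three reads at 60 s intervals.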

Test [19] is described as follows: qHTS for differential inhibitors of proliferation of Plasmodium falciparum line 7G8 (AID 1815).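 Further: potency means the concentration at half of the fitted maximal effect; parasite growth measured after three days of incubation.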

Values joined by “and” are separate entries in the source; they are usually repeats but may differ in a detail not shown here. Identical values can stand only once. Results filed as inconclusive are left out. Active and inactive are the calls of the source. Unless noted, the call rests on the fitted dose curve; in most records, active means well fitted curve in the direction sought with a large enough effect; inconclusive means small, poorly fitted or top-dose-only effect, or another doubt; inactive means no such curve, though single readings can be large; an effect the other way counts as inactive or inconclusive. Bounds are passed on as bounds.

Chain of Glucocorticoid receptor (Homo sapiens) (P04150 whole entry, looked up, the tested form may be a part): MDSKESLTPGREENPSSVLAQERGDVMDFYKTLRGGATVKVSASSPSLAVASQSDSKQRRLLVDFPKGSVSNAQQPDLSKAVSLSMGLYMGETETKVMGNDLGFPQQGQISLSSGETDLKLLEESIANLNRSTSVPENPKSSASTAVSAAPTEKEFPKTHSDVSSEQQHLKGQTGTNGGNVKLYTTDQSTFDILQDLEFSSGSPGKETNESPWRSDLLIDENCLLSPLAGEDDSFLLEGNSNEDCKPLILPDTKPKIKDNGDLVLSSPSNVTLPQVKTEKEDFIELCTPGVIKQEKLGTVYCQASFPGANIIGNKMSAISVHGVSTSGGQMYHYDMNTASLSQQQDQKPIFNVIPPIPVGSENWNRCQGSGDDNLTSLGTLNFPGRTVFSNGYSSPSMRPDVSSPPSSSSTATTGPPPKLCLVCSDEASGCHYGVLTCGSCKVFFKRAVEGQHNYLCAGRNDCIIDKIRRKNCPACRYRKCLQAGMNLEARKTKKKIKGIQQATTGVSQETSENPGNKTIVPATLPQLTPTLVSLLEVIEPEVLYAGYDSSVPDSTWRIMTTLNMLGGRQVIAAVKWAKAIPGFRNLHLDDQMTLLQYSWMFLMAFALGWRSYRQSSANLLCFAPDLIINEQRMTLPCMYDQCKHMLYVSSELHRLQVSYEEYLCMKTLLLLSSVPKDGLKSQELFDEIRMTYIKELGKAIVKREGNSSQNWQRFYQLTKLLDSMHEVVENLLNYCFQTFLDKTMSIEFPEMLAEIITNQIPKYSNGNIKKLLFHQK
Chain of Cytochrome P450 1A2 (Homo sapiens) (P05177 whole entry, looked up): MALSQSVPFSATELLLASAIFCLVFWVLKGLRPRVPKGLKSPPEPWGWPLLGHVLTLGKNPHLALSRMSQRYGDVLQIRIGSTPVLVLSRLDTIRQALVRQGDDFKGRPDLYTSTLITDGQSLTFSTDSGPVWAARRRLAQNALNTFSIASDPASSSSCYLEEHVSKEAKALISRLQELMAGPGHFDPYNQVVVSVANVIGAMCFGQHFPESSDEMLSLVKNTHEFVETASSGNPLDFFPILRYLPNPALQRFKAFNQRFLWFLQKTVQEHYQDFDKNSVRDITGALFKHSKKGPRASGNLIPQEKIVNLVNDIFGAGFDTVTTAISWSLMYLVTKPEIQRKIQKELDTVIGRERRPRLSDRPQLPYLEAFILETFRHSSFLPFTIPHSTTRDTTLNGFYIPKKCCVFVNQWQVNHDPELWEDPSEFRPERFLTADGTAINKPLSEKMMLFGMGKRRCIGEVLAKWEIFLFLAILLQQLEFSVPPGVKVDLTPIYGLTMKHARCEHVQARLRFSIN
Chain of Pyruvate kinase PKM (Homo sapiens) (P14618 whole entry, looked up): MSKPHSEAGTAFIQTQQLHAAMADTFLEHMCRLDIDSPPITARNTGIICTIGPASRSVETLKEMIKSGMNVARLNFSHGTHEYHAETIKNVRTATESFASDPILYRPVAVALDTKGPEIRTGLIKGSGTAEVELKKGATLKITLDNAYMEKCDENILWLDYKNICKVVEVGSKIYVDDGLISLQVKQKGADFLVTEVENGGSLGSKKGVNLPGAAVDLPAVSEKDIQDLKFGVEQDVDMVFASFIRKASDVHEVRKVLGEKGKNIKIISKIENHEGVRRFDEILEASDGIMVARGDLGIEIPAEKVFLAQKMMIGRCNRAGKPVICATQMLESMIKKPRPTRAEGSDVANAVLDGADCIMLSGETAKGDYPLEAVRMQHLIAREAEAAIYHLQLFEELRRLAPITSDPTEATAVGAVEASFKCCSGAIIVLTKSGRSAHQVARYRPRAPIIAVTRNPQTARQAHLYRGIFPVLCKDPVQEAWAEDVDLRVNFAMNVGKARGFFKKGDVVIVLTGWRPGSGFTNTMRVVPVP
Chain of Cytochrome P450 3A4 (Homo sapiens) (P08684 whole entry, looked up): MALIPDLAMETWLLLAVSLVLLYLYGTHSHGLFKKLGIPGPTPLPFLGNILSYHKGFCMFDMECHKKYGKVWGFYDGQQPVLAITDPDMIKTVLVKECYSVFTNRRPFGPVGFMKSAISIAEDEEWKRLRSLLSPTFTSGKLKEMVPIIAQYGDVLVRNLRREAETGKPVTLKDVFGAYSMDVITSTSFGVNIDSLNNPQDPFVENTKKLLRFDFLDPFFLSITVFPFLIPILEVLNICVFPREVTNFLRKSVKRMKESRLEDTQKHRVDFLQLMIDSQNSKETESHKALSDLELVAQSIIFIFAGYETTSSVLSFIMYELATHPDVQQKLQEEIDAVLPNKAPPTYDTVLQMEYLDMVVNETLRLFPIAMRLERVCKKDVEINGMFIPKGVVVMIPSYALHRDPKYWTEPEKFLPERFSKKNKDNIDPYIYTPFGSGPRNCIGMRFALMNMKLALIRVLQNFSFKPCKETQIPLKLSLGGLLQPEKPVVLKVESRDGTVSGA
Chain of Cytochrome P450 2C9 (Homo sapiens) (P11712 whole entry, looked up): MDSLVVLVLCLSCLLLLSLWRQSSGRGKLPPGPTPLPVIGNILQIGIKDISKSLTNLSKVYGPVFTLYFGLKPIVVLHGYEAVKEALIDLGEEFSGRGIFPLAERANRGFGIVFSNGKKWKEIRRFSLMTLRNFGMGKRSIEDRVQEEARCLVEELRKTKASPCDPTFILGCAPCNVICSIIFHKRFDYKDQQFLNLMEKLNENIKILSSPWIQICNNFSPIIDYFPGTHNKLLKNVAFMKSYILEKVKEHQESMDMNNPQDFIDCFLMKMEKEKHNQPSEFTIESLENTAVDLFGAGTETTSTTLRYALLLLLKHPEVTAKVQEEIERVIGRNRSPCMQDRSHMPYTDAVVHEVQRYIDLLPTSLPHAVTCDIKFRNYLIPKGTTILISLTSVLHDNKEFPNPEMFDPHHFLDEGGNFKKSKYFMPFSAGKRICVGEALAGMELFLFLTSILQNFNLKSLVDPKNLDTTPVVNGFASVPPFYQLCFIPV
Chain of Alpha-galactosidase A (Homo sapiens) (P06280 whole entry, looked up): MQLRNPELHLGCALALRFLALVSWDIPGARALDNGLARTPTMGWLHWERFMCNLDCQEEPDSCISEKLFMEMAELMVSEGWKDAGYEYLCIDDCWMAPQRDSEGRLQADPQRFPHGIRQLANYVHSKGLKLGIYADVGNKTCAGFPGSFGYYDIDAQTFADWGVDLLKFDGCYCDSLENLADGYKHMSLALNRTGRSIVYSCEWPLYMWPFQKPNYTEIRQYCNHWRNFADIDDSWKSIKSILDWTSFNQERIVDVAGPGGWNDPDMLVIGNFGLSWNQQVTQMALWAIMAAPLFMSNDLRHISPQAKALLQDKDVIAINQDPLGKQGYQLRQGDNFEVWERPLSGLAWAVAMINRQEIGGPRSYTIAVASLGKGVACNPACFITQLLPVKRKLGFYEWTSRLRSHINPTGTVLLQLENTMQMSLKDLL
Chain of 3',5'-cyclic-AMP phosphodiesterase 4B (Homo sapiens) (Q07343 whole entry, looked up): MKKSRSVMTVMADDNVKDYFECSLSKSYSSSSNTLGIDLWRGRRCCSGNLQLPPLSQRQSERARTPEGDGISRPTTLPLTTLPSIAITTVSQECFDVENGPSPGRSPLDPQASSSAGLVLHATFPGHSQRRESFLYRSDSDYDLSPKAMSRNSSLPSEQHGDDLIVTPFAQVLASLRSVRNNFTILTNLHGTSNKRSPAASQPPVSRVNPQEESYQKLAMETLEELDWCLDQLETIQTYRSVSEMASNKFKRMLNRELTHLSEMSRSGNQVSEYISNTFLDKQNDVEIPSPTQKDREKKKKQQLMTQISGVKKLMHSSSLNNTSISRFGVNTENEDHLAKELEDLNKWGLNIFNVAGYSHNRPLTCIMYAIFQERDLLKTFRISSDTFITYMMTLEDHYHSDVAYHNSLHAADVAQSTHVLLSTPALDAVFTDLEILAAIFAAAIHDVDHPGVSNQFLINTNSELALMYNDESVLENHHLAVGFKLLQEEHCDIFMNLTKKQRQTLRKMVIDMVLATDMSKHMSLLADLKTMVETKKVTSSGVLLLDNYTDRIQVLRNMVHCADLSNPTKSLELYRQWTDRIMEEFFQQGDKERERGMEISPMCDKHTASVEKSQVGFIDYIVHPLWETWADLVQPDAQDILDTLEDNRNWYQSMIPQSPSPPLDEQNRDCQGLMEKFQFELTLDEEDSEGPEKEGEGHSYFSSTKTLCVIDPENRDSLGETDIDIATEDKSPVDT
Chain of Muscarinic acetylcholine receptor M1 (Rattus norvegicus) (P08482 whole entry, looked up): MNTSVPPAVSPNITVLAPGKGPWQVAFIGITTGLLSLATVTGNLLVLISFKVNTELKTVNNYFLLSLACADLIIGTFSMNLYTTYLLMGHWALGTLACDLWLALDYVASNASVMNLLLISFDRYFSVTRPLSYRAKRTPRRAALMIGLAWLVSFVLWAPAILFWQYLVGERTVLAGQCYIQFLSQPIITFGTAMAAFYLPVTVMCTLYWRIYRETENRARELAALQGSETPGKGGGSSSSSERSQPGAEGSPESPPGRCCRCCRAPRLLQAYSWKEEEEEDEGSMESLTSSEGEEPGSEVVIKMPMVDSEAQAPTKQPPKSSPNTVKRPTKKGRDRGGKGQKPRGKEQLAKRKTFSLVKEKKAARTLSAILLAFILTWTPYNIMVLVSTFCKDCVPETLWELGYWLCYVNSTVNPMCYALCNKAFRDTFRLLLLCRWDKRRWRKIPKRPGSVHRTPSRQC
Chain of Pyruvate kinase (Leishmania mexicana) (Q27686 2-499 E452W): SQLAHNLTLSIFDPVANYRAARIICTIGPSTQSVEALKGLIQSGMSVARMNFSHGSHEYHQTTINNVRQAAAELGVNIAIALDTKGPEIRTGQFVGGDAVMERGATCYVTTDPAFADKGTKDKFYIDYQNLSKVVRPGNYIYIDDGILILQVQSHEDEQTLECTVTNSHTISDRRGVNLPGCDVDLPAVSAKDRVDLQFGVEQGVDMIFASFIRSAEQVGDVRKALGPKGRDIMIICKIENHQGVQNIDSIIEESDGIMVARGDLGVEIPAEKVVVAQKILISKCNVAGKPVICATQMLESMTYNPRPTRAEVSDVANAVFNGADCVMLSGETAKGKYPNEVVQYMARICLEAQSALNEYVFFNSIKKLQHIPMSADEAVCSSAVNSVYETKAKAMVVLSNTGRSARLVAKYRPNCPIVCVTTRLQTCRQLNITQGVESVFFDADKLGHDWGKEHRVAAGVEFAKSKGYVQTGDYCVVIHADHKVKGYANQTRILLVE

As to `N#C/C(=C\c1ccc(O)c(O)c1)C(=O)Nc1ccccc1`, the Potency in test [1] was 2 µM (active) and 501 nM (active); in [3], > 46 µM (inactive); in test [4], > 46 µM (inactive); in [5] it was 12.6 µM (active); in test [13], 25.1 µM (active); in [19], 8.91 µM (active). The activity change, negative = inhibition in [2] is 6.23% (inactive); in [16] (at 57.5 µM (top of the series)), -21.4% (inactive). In addition, the Potency entry in test [6], in test [8], in test [9], in test [10], in [11] and in [12] was “inactive” each time. Besides, the Potency entry in test [14], in [17] and in test [18] was “inactive” throughout. The compound was called inactive in [7] and in test [15]. The values for the max response in test [16] (measured here: cell count channel max response) and in test [16] (measured here: lipid channel max response) were -56.6% and -66.1%, respectively.

(Values after PubChem BioAssay (NCATS).)
